Records with an inconclusive call do not appear. Unless noted, the call rests on the fitted dose curve; in most records, active means well fitted curve in either direction with a large enough effect (not every such curve was filed as active); inconclusive means small, poorly fitted or top-dose-only effect, or another doubt; inactive means flat fitted curve, though single readings scatter.
Tests used:
[1] = AP1 Signaling Pathway (AID 357); details: ME-180 AP-1-bla reporter, EGF-induced, beta-lactamase ratio, 5 h; at 17.2 µM (top of the series) unless noted;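 further: ME-180 reporter cells stimulated with EGF at its EC50 level; on the % scale 0 is the no-effect control and ±100 the full control effect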
Summary of the method: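 AP-1-bla ME-180 cells, Opti-MEM + 0.5% dialyzed FBS, plated overnight 37 °C. Cpd titration + EC50 EGF, 5 h 37 °C. CCF4 2.5 h RT; ex 405, em 460/530 ratio → %activity, AC50.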

[2] = NFAT Signaling Pathway (AID 444); details: Jurkat NFAT-bla M1, carbachol, beta-lactamase ratio, 5 h; at 17.2 µM (top of the series) unless noted;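 further: carbachol stimulus at about its EC50 of 1 µM final; on the % scale 0 is the no-effect control and ±100 the full control effect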
Summary of the method: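 Read-out: CCF4 FRET ratio (460 nm/530 nm) after 1 h RT dye loading, used for %activity and AC50 from titration series. Cells: Jurkat NFAT-β-lactamase/M1 line, treated with compound plus 1 uM carbachol for 5 h, 37 °C.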

[3] = Stat Signaling Pathway (AID 446); details: ME-180 (cervical carcinoma) SIE beta-lactamase reporter, IL-6 stimulated, 5 h; at 17.2 µM (top of the series) unless noted;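 further: ME-180 cervical cancer cells given 40 pM IL-6 alongside compound; SIE-controlled beta-lactamase reporter measured as 460/530 nm FRET emission ratio; on the % scale 0 is the no-effect control and ±100 the full control effect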
Summary of the method: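 IL-6/STAT signaling read in ME-180 cells via an SIE beta-lactamase reporter. Stimulus was 40 pM IL-6 (its AC50) for 5 hrs, so both activation and inhibition register.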

[4] = target: Glucocorticoid receptor (Homo sapiens) (UniProt P04150); assay: GR-GFP Redistribution (AID 450;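 active means compounds whose dose series gives a full or clear partial fitted curve of increased nuclear translocation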; further: potency means the concentration at half of the fitted maximal effect)
Chain of Glucocorticoid receptor (Homo sapiens) (P04150 whole entry, looked up): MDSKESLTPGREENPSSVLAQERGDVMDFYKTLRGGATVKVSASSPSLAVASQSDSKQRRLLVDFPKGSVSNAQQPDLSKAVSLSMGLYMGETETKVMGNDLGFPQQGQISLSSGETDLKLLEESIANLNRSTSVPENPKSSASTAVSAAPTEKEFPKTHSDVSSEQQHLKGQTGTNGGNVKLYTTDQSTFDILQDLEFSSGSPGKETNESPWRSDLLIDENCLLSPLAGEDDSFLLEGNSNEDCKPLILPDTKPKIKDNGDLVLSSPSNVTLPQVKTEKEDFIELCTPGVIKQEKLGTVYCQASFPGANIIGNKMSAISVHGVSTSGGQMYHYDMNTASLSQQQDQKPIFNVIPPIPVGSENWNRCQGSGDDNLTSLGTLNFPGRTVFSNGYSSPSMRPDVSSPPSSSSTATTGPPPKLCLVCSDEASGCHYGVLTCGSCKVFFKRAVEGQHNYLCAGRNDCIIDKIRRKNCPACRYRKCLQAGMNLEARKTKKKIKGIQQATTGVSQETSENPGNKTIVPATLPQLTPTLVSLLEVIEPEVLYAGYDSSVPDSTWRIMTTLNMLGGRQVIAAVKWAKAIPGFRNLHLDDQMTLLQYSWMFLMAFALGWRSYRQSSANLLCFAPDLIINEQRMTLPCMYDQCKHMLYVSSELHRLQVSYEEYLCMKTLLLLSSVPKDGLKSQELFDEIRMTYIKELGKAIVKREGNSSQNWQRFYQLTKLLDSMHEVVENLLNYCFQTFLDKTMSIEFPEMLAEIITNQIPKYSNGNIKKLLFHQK

Cn1c(/C(C#N)=C/Nc2ccccn2)nc2ccccc21
inactive: activity change, negative = inhibition [1] -8.79% | activity change, negative = inhibition [2] -5.83% | activity, negative = inhibition [3] 8.51% | Potency [4] > 20.6 µM

Cc1oc2nc(SCCCC(=O)NCCCO)nc(N)c2c1C
inactive: activity change, negative = inhibition [1] -11.8% | activity change, negative = inhibition [2] 15.2% | activity, negative = inhibition [3] 4.84% | Potency [4] > 20.6 µM

COc1ccccc1C1/C(=C(/O)c2ccc(C)cc2)C(=O)C(=O)N1CCN1CCOCC1 (centres undefined)
inactive: activity change, negative = inhibition [1] -9.75% | activity change, negative = inhibition [2] 19.8% | activity, negative = inhibition [3] 1.99% | Potency [4] > 20.6 µM

COC(=O)C(NC(C)=O)(Nc1ccc(Br)cc1)C(=O)OC
inactive: activity change, negative = inhibition [1] 8.16% | activity change, negative = inhibition [2] -1.04% | activity, negative = inhibition [3] 8.85% | Potency [4] > 20.6 µM

O=C(NCCCn1ccnc1)c1cccnc1
inactive: activity change, negative = inhibition [1] 14.4% | activity change, negative = inhibition [2] -7.91% | activity, negative = inhibition [3] 6.38% | Potency [4] > 20.6 µM

CCCCCCOc1ccc(N2C(=O)CC(N3CCN(C(=O)c4ccco4)CC3)C2=O)cc1 (centres undefined)
inactive: activity change, negative = inhibition [1] -1.51% | activity change, negative = inhibition [2] 13.8% | activity, negative = inhibition [3] -13.2% | Potency [4] > 20.6 µM

Cc1ccc(C2C(C(=O)c3cc4ccccc4o3)=C(O)C(=O)N2CCN(C)C)o1 (centres undefined)
inactive: activity change, negative = inhibition [1] -1.56% | activity change, negative = inhibition [2] -18.1% | activity, negative = inhibition [3] -0.311% | Potency [4] > 20.6 µM

CN(C)CC(O)COc1cccc(OCC(O)CN(C)C)c1 (centres undefined)
inactive: activity change, negative = inhibition [1] 1.26% | activity change, negative = inhibition [2] -0.493% | activity, negative = inhibition [3] 3.74% | Potency [4] > 20.6 µM

O=C1C(=O)N(Cc2cccnc2)C(c2ccccn2)/C1=C(/O)c1ccc(Br)cc1 (centres undefined)
inactive: activity change, negative = inhibition [1] -19.9% | activity change, negative = inhibition [2] 15.2% | activity, negative = inhibition [3] -10.5% | Potency [4] > 20.6 µM

C/C(=C\C(=O)O)CC(=O)O
inactive: activity change, negative = inhibition [1] -2.96% | activity change, negative = inhibition [2] -2% | activity, negative = inhibition [3] 7.83% | Potency [4] > 20.6 µM

N#Cc1c(SCC(=O)O)nc(N2CCCCC2)c2c1CCCC2
inactive: activity change, negative = inhibition [1] 6.2% | activity change, negative = inhibition [2] 10.4% | activity, negative = inhibition [3] -7.23% | Potency [4] > 20.6 µM

COc1ccc(-c2onc(C)c2-c2ccccc2)c(O)c1
inactive: activity change, negative = inhibition [1] -16.7% | activity change, negative = inhibition [2] 9.81% | activity, negative = inhibition [3] -25.2% | Potency [4] > 20.6 µM

CCCCC(=O)NC(Nc1ccc(C)cn1)(C(=O)OCC)C(F)(F)F (centres undefined)
inactive: activity change, negative = inhibition [1] 6.8% | activity change, negative = inhibition [2] -3.17% | activity, negative = inhibition [3] -20.4% | Potency [4] > 20.6 µM

Cc1ccc(S(=O)(=O)NC(=O)Nc2ncc3c(n2)CC(c2ccco2)CC3=O)cc1 (centres undefined)
inactive: activity change, negative = inhibition [1] -9.62% | activity change, negative = inhibition [2] 7.22% | activity, negative = inhibition [3] -2.33% | Potency [4] > 20.6 µM

COc1ccc(-c2nnc3sc(COc4ccccc4)nn23)cc1
inactive: activity change, negative = inhibition [1] -22.1% | activity change, negative = inhibition [2] -15.2% | activity, negative = inhibition [3] -8.06% | Potency [4] > 20.6 µM

CC1CN(C2CCN(S(=O)(=O)Cc3ccccc3)CC2)CC(C)O1 (centres undefined)
inactive: activity change, negative = inhibition [1] 3.47% | activity change, negative = inhibition [2] -2.24% | activity, negative = inhibition [3] 5.06% | Potency [4] > 20.6 µM

Cn1ncc2nc[nH]c(=O)c21
inactive: activity change, negative = inhibition [1] 0.993% | activity change, negative = inhibition [2] -1.7% | activity, negative = inhibition [3] 7.35% | Potency [4] > 20.6 µM

COc1cc(C)nc(Oc2ccc(OCCOc3ccc(C)cc3)nn2)n1
inactive: activity change, negative = inhibition [1] -8.32% | activity change, negative = inhibition [2] 5.08% | activity, negative = inhibition [3] -5.96% | Potency [4] > 20.6 µM

CCC(=O)Nc1nc2ccccc2n1CCN(C)C
inactive: activity change, negative = inhibition [1] 3.29% | activity change, negative = inhibition [2] -7.56% | activity, negative = inhibition [3] 10.7% | Potency [4] > 20.6 µM

Cc1onc(-c2ccccc2Cl)c1C(=O)N1CCN(c2nc3ccccc3s2)CC1
inactive: activity change, negative = inhibition [1] -24.2% | activity change, negative = inhibition [2] -4.08% | activity, negative = inhibition [3] -3.09% | Potency [4] > 20.6 µM

CCC1SC(N)=NC1=O (centres undefined)
inactive: activity change, negative = inhibition [1] 2.7% | activity change, negative = inhibition [2] -3.13% | activity, negative = inhibition [3] -1.83% | Potency [4] > 20.6 µM

Cc1ccc(N2C(=O)CC3(CC4C=CC3C4)C2=O)cc1 (centres undefined)
inactive: activity change, negative = inhibition [1] 28.9% | activity change, negative = inhibition [2] 4.88% | activity, negative = inhibition [3] 14% | Potency [4] > 20.6 µM

Cc1cc(NC(CC(C)C)C(=O)O)nc(Cc2ccccc2)n1 (centres undefined)
inactive: activity change, negative = inhibition [1] 0.713% | activity change, negative = inhibition [2] 7.49% | activity, negative = inhibition [3] 5.49% | Potency [4] > 20.6 µM

CCC(C(=O)Nc1nccs1)(C(F)(F)F)C(F)(F)F
inactive: activity change, negative = inhibition [1] 0.462% | activity change, negative = inhibition [2] 11.5% | activity, negative = inhibition [3] -9.76% | Potency [4] > 20.6 µM

Nn1c(SCC(=O)Nc2ccc3c(c2)OCCO3)nnc1C(F)(F)F
inactive: activity change, negative = inhibition [1] 3.25% | activity change, negative = inhibition [2] -1.93% | activity, negative = inhibition [3] 9.15% | Potency [4] > 20.6 µM

C=CCOc1nc2c(c(=O)n(C)c(=O)n2C)n1Cc1ccccc1Cl
inactive: activity change, negative = inhibition [1] -0.647% | activity change, negative = inhibition [2] -10.1% | activity, negative = inhibition [3] -0.000949% | Potency [4] > 20.6 µM
